Screens (PubChem)
The list is not random: actives were taken first. Their share in the collection is about 9.4%.
ELG1 DNA repair: blocks ELG1-dependent DNA repair in HEK293T cells | HEK293T ELG1-luciferase reporter, luminescence, 16 h; DNA damage induced by 5-fluorouridine | hit rate 2.3% among 330,000 | Potency, µM (titrated, usually from 46.1 µM), for inactives: top-dose activity change, negative = inhibition, most hits filed as inhibitors; note: % is set by controls: 0 for no effect and ±100 for the full control effect; nearly all actives have a fitted effect of over 55% in size
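In this reporter screen, reduction of luminescence relative to DMSO vehicle indicated activity. Compounds and 5-fluorouridine were added together to 2,000 cells per well, incubated for 16 hr at 37 °C, then developed with ONE-Glo.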
SMN2 splice up: enhancers of SMN2 splice variant expression. HEK293 SMN2-luciferase splicing reporter, luminescence, 30-36 h. Potency, µM (top dose mostly 46.1 µM), without a hit: at the top dose activity change, positive = activation, most hits filed as activators. hit rate 2.8% among 210,000; note: % of control where 0% means no effect; nearly all actives have a fitted effect of over 55% in size
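HEK293 cells carry an SMN2 […]–luciferase reporter in which exon 7 inclusion puts luciferase in frame. Cells were plated 10-12 h before compound addition, then incubated 30-36 h at 37C. ONE-Glo luminescence was read; sodium butyrate at 4.5 mM final served as control.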
ELG1 genotox: induces genotoxicity in HEK293T cells with luciferase-tagged ELG1; HEK293T ELG1-luciferase reporter, luminescence, 16 h; AID 504466; hit rate 1.3% among 330,000; Potency, µM (titrated, usually from 46 µM), for the others: at the top dose activity change, positive = activation, usual class: activators; note: % of control where 0% means no effect; nearly all actives have a fitted effect of over 60% in size
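Quantitative HTS format in 1536-well plates. HEK293T ELG1-luciferase reporter cells receive test compound and are incubated 16 hr at 37 °C, 5% CO2; ONE-Glo added, 30 min room temperature, then luminescence read.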
FLuc modulator: inhibits or activates purified firefly luciferase, miR-21 counter-screen; P08659; purified FLuc, Km substrates, luminescence inhibition; Potency, µM (series often up to 57.5 µM), for the others: at the top dose activity change, negative = inhibition, most hits filed as inhibitors; hit rate 6.9% among 360,000; AID 588342;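 note: plate controls were vehicle for no effect and reference inhibitor for full effect; nearly all actives have a fitted effect of over 55% in size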
Target sequence (P08659 whole entry, looked up): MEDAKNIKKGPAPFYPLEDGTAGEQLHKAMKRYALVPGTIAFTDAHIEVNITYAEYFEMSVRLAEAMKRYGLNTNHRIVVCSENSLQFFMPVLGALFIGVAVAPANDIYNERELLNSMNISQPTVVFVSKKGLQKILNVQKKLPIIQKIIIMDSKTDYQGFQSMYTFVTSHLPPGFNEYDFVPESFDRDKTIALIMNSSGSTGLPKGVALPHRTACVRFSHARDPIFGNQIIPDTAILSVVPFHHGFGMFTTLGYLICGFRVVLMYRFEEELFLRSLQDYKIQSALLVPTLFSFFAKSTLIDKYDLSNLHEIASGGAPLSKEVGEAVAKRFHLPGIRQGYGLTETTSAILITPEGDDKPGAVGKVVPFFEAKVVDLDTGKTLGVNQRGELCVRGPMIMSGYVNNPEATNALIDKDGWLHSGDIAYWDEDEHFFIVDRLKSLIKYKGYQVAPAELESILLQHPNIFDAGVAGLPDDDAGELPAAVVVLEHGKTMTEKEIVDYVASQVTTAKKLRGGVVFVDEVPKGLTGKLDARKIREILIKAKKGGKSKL
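Purified P. pyralis luciferase (10nM final) with 10uM D-luciferin and 10uM ATP (Km levels) in 50mM Tris acetate pH 7.5, 10mM Mg acetate, 0.01% Tween-20, 0.05% BSA; qHTS 6-point titration, ~60 µM downward; luminescence read.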
NPC1 promoter act: activators of NPC1 promoter; Huh7 NPC1 promoter luciferase reporter, 24 h; hit rate 2.4% among 320,000; Potency, µM (titrated, usually from 9.22 µM), for the others: at the highest dose activation, actives largely listed as activators; note: % of control where 0% means no effect; nearly all actives have a fitted effect of over 60% in size
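Huh7 reporter cells (NPC1 promoter driving luciferase) are dosed with compound for 24 h at 37 °C, 5% CO2; luciferase detection reagent is then added and luminescence measured after 10 min at ambient temperature.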
Rab9 promoter act: activates the Rab9 promoter. Huh7 Rab9 promoter-luciferase reporter, luminescence, 24 h. Potency, µM (series often up to 9.22 µM), without a hit: at the top dose activation, negative = inhibition, hits mostly activators. hit rate 2.8% among 320,000. AID 485297; note: % of control where 0% means no effect; nearly all actives have a fitted effect of over 60% in size
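Luminescence from Amplite-detected luciferase (10 minutes, ambient) reports Rab9 promoter activation. Before that, stable Rab9-luciferase Huh7 cells (1500/well, reduced-serum OP-MEM I plus 10% FBS) were exposed to compound for 24 hours at 37C.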
* hit, by the source's call; u = inconclusive; x = not tested or not shown; [ ] = another dose, or the depositor's remark. Calls come from the whole dose curve; as a rule, active = well fitted curve in the direction sought with a large enough effect; inconclusive = small, poorly fitted or top-dose-only effect, or another doubt; inactive = no such curve, though single readings can be large; an effect the other way counts as inactive or inconclusive. Potency is the fitted concentration of half-maximal effect.

SMILES	ELG1 DNA repair	SMN2 splice up	ELG1 genotox	FLuc modulator	NPC1 promoter act	Rab9 promoter act
CN(C)c1ccc(C(=O)C(=O)c2ccccc2)cc1	u	x	17%	24µM*	18%	u
Cc1cccc(NC(=O)CN2C(=O)N/C(=C\c3ccc(N4CCOCC4)cc3)C2=O)c1	u	11µM*	u	3µM*	u	u
COc1ccc(Nc2ncc(C(=O)N3CCN(c4cccc(Cl)c4)CC3)c3ccccc23)cc1	x	-37%	x	-1%	x	x
O=C(O)CCN1C(=O)/C(=C/c2ccc(-c3nc4ccccc4s3)o2)SC1=S	u	-9%	5%	u	5%	8%
CN1CCN(c2ccccc2NC(=O)c2cc3ccccc3o2)CC1	4%	-11%	5%	u	20%	2%
COC(=O)Cc1c(C)c2cc(Cl)c(OC(=O)c3ccco3)cc2oc1=O	17%	-17%	0%	u	-1%	-3%
CCc1ccc(C(=O)COC(=O)[C@@H](NC(N)=O)[C@@H](C)CC)cc1	u	-3%	u	1.3µM*	18%	u
Cc1ccc(CC(=O)Nc2cccc(C)n2)cc1	u	13µM*	21µM*	u	u	u
COc1cccc(N/C=C/C(=O)c2ccc(C)cc2)c1	u	x	1.5µM*	0.24µM*	0.45µM*	0.5µM*
Cc1ccc(C)c(Nc2ncnc3onc(C)c23)c1	x	x	x	-5%	x	x
Cc1ccc(/C=C2\CCC(C3CCCC3)C2=O)cc1 (stereo not drawn)	u	22µM*	9.2µM*	0.48µM*	3.2µM*	3.5µM*
COC(=O)c1ccccc1NC(=O)c1cc2sccc2n1C	4%	-2%	-1%	u	-4%	11%
Cn1c(=O)n(Cc2ccc(Cl)cc2)c(=O)c2c1nc1n2CCN1Cc1ccco1	26µM*	-11%	-14%	0%	-1%	1%
Cc1c2cnn(-c3ccccc3)c(=O)c2c(C)n1CC(=O)NCc1ccccc1Br	x	8%	x	3%	x	x
COc1ccc2nc(-n3c(O)c(C4=c5ccccc5=NC4=O)[nH]c3=S)sc2c1	17%	-11%	-1%	11µM*	-3%	-5%
COc1ccccc1C(=O)Nc1cccc2cccnc12	50%	x	8%	17µM*	24%	u
c1ccc2oc(-c3[nH]ncc3CN3CCC(N4CCSCC4)CC3)cc2c1	0%	x	-3%	-2%	0%	-32%
CCC(Sc1nnc2c3ccccc3n(CC)c2n1)C(=O)Nc1ccc(NC(C)=O)cc1 (stereo not drawn)	x	-4%	x	-14%	x	x
C=CCn1c(SCc2c(C)noc2C)nc2ccccc2c1=O	24%	-18%	10µM*	1%	-22%	-18%
Cc1ccc(CN2C(=O)c3ccccc3Sc3ccc(C(=O)NCc4ccco4)cc32)cc1	x	x	x	-9%	x	x
Cc1cccc(OCC(=O)NCC2(N3CCN(C)CC3)CCCCC2)c1C	x	x	x	-5%	x	x
COc1ccc(C(=O)c2ccc(Cl)cc2)cc1	u	-9%	21µM*	u	15%	27%
Cc1[nH]n(-c2ccccc2)c(=O)c1N=Nc1ccc(C(=O)O)cc1	u	x	12%	7.6µM*	23%	28%
CC1CCCN(C(=O)COc2ccc3c(c2)OCO3)C1 (stereo not drawn)	0%	x	u	-18%	u	u
Cc1ccc(C(C(=O)NCC2CCCO2)N(C(=O)c2snc(C(N)=O)c2N)c2ccc(F)cc2)o1 (stereo not drawn)	-2%	x	-13%	-1%	1%	-1%
SMILES	ELG1 DNA repair	SMN2 splice up	ELG1 genotox	FLuc modulator	NPC1 promoter act	Rab9 promoter act
CC(C)(CO[C@H]1C[C@H]2CC[C@@]1(C)C2(C)C)[N+](=O)[O-]	x	-16%[9.22 µM]	x	x	x	x
CCOC(=O)c1ccc(NS(=O)(=O)c2ccc(Br)s2)cc1	x	-11%	x	u	x	x
CCCCc1nc2ccccc2n1CC(=O)N(COCC)c1c(C)cccc1CC	x	-20%	x	4%	x	x
COC(=O)CSc1nnc2n1C(C)(C)Cc1ccccc1-2	-4%	17%	1%	7%	2%	-4%
O=C(/C=C/c1ccc(Cl)cc1)NC(=S)Nc1ccc(CN2CCOCC2)cc1	21%	x	u	0%	-11%	-2%
O=C(NCc1ccc(F)cc1)c1ccccc1OCc1ccccc1	-16%	-22%	-2%	1%	0%	2%
Cc1ccc(C(=O)OCc2nc3ccccc3s2)o1	u	x	u	15µM*	1%	u
O=C(O)c1nc2ccccc2nc1C(=O)O	u	u	u	21µM*	-2%	-1%
CCCOc1ccc(C(=O)CCNc2cccc(Cl)c2)cc1	6%	-16%	10%	-10%	17%	25%
Cc1ccc(C(=O)N/N=C/c2cccc(OC(=O)/C=C/c3ccco3)c2)cn1	14%	x	9%	12µM*	2%	-1%
CC(C)Cc1csc(NC(=O)C(C)C)c1C(=O)O	0%	x	-6%	4%	-1%	0%
Cc1nc(S/C(=C/c2ccc(OCc3ccc(C(=O)O)cc3)cc2)C(=O)O)n[nH]1	19%	-31%	0%	27µM*	6%	-4%
Cc1ccccc1CN(c1ccc(C(=O)Nc2ccccc2C(=O)NCc2ccco2)cc1)S(C)(=O)=O	7.3µM*	u	-5%	-3%	2%	-4%
Cc1ncc(COP(=O)(O)O)c(C)c1O	x	-1%[9.22 µM]	x	x	x	x
Cc1cc2ccccc2n1CCNC(=O)C1CCCCC1	-2%	-56%	23µM*	0%	-2%	2%
CC1CCC/C=C/C(=O)c2c(O)cc(O)cc2CC(=O)O1 (stereo not drawn)	8.2µM*	x	-22%	-1%	-39%	-41%
C/C(=N\NC(=O)c1cccc2ccccc12)c1ccccn1	u	x	u	u	9%	-30%
O=C(NC(=S)Nc1ccc2c(c1)C(=O)c1ccccc1C2=O)c1ccc(F)cc1	u	11µM*	u	17µM*	u	u
O=C(CN1c2cccc3cccc(c23)S1(=O)=O)Nc1ccc(F)c(F)c1F	23µM*	x	-5%	x	x	x
O=C(N/N=C/c1ccc(OCC(=O)N2CCCCC2)cc1)c1ccccc1	-7%	u	-3%	u	1%	3%
